Results published in the supplement of paper PMC7411054.
Where a name gives a salt, the structure may show the parent alone.

Each molecule was assayed on WPMY1-GM130-SQSTM1 (assay: phenotypically active (imaging signature differs from DMSO and reproducible) at any of 0.3-9 uM (binary (1 = active, 0 = inactive)); higher = active). Conditions: treatment time: 24 h.
Outline: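 Cells from fifteen gene-edited reporter lines (A549, HepG2 and WPMY1) were treated for 24 h at 0.3, 1, 3 or 9 µM and imaged live, four wells per condition. Features were normalised per well to solvent control wells. A condition deviated if ≥3 of 4 wells passed the 95th percentile of control Euclidean distances and was reproducible if its median replicate Pearson correlation beat the 95th percentile of non-replicates; phenotypic activity needed both.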

Phenotypically active, active:
Nc1nc(Cl)nc2c1ncn2[C@@H]1O[C@H](CO)[C@@H](O)[C@@H]1F [clofarabine] 1
Cc1nc(Nc2ncc(C(=O)Nc3c(C)cccc3Cl)s2)cc(N2CCN(CCO)CC2)n1 [dasatinib] 1
O=C(NCc1cccc(O)c1)Nc1nc(-c2ccncc2)cs1 [RKI 1447 dihydrochloride] 1
CC(C)n1nc(-c2cc3cc(O)ccc3[nH]2)c2c(N)ncnc21 1
COc1ccc(-c2ccc3ncc4c(c3c2)n(-c2ccc(N3CCNCC3)c(C(F)(F)F)c2)c(=O)n4C)cn1 1
CC(C)(C)c1cnc(CSc2cnc(NC(=O)C3CCNCC3)s2)o1 1
O=C(O)c1ccc(Nc2ncc3c(n2)-c2ccc(Cl)cc2C(c2c(F)cccc2F)=NC3)cc1 1
COc1ccc(S(=O)(=O)N(C(C)=O)c2ccccc2/C=C/c2cc[n+]([O-])cc2)cc1 1
CC(C)(C)Nc1nc(Nc2ccc(C(N)=O)cc2)cc(N)c1C#N 1
Nc1cccc(-c2cc3c(Oc4cccc(O)c4)ncnc3[nH]2)c1 1
c1ccc2c(c1)Cc1c(Nc3ccc4c(c3)OCCO4)n[nH]c1-2 1
Cc1c(NC(=O)OC[C@@H]2COCCN2)cn2ncnc(Nc3ccc4c(cnn4Cc4cccc(F)c4)c3)c12 1
CCC(=O)N1CCN(c2ccc(-n3c(=O)ccc4cnc5ccc(-c6cnc7ccccc7c6)cc5c43)cc2C(F)(F)F)CC1 [Torin 1] 1
COc1c(Nc2cc(C)[nH]n2)nc(Sc2ccc(S(=O)(=O)Cc3cccc([N+](=O)[O-])c3F)cc2F)nc1N1CCOCC1 [Centrinone] 1
COc1cc2c(NC3CCN(C(C)C)CC3)nc(N3CCC(F)(F)CC3)nc2cc1OCCCN1CCCC1 1
CC(=O)c1c(C)c2cnc(Nc3ccc(N4CCNCC4)cn3)nc2n(C2CCCC2)c1=O 1
CN1c2ccccc2C(=O)N2CCc3c([nH]c4ccccc34)[C@H]21 [Evodiamine] 1
CO[C@H]1C=CC=C(C)C(=O)NC2=CC(=O)C(NCCN(C)C)=C(C[C@@H](C)C[C@H](OC)[C@H](O)[C@@H](C)C=C(C)[C@@H]1OC(N)=O)C2=O [17-DMAG hydrochloride] 1
Cc1noc(C)c1-c1cc(O)cc(C(O)c2ccccc2)c1 (stereo not drawn) 1
O=C(Nc1ccc(-c2ccnc(Nc3ccc(N4CCOCC4)cc3)n2)cc1)[C@@H]1CCCN1 1
NC1(C(=O)N[C@@H](CCO)c2ccc(Cl)cc2)CCN(c2ncnc3[nH]ccc23)CC1 1
NC(=O)Nc1cc(-c2cccc(F)c2)sc1C(=O)N[C@H]1CCCNC1 [AZD 7762 hydrochloride] 1
COc1cc2nc(-c3cc(F)ccc3O)nc(N[C@@H]3CNC[C@H]3C(C)(C)O)c2cc1OC 1
Cc1c[nH]c2nccc(Oc3c(F)cc(Nc4cc(Cl)nc(N)n4)cc3F)c12 1
C[C@H]1[C@H]2CC[C@H]3[C@@H]4CC=C5C[C@@H](N(C)C)CC[C@]5(C)[C@H]4CC[C@]23CN1C [Conessine] 1
CON(C)C(=O)N1N=C(c2cc(F)ccc2F)S[C@@]1(CCCN)c1ccccc1 [ARRY 520 trifluoroacetate] 1
CC[C@H](CO)Nc1nc(NCc2ccc(-c3ccccn3)cc2)c2ncn(C(C)C)c2n1 1
Oc1cccc(-c2nc(N3CCOCC3)c3oc4ncccc4c3n2)c1 [PI 103 hydrochloride] 1
COc1cc(/C=C/c2ccc(OC)cc2OC)cc(OC)c1 1
COc1cc2c(cc1-c1c(C)noc1C)ncc1[nH]c(=O)n([C@H](C)c3ccccn3)c12 [I-BET 151 dihydrochloride] 1
COc1cccc(-c2cc(F)ccc2[C@H]2Cc3nc(N)nc(C)c3C(=O)N2)n1 1
COc1cc(C(=O)NC2CCN(C)CC2)c(F)cc1Nc1ncc2c(n1)N(C1CCCC1)CC(F)(F)C(=O)N2C [TAK 960 hydrochloride] 1
CC[C@]1(O)C[C@@H]2CN(CCc3c([nH]c4ccccc34)[C@@](C(=O)OC)(c3cc4c(cc3OC)N(C=O)[C@H]3[C@@](O)(C(=O)OC)[C@H](OC(C)=O)[C@]5(CC)C=CCN6CC[C@]43[C@@H]65)C2)C1 [vincristine] 1
